Our source for the outcome and AC50 values is PubChem BioAssay (EPA / NIEHS).

Where “and” joins values, the source holds several entries; their conditions need not be identical. Identical values can stand only once. A structure can be active in one record and inactive in another. Calls of active or inactive are those of the source. Rule for the calls: active = hit-call score of the fitted dose curve at least 0.9, where 1 is the maximum; inactive = score below 0.9.

Read-out in experiment [1]: Interleukin 17F (IL17F), IL17F (gene 112744)
Kind of experiment: BSK_BT_xIL17F: BioMAP Diversity Plus: BT Assay for Interleukin 17F (IL17F) Biomarker Activity (AID 2284243). Conditions: primary human B cells with PBMC. An outline of the steps: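 Human PBMC co-cultured with B cells, compound exposure 24 h; secreted IL-17F quantified by Luminex xMAP, referenced to DMSO control. PBMC viability measured in parallel by Alamar Blue reduction.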

Read-out in experiment [2]: Actin alpha 1 (ACTA1), ACTA1 (gene 58)
Kind of experiment: BSK_MyoF_ACTA1: BioMAP Diversity Plus: MyoF Assay for Actin alpha 1 (ACTA1) Biomarker Activity (AID 2284244). Conditions: primary human lung fibroblasts. An outline of the steps:
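Cells were exposed to chemical for 24 h before a-SMA levels were quantified by ELISA in human lung fibroblasts. Increases were fitted against DMSO as negative control; parallel SRB staining (0.1% after 10% TCA fixation, 560 nm) assessed cytotoxicity.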

Read-out in experiment [3]: Interleukin 2 (IL2), IL2 (gene 3558)
Kind of experiment: BSK_BT_xIL2: BioMAP Diversity Plus: BT Assay for Interleukin 2 (IL2) Biomarker Activity (AID 2284245). Conditions: primary human B cells with PBMC. In outline:
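The BT system combines human B cells with peripheral blood mononuclear cells. Twenty-four hours after chemical dosing, secreted IL-2 was measured with xMAP bead technology, and responses were analyzed as increases over DMSO controls.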

Read-out in experiment [4]: Collagen IV, COL4A1 (gene 1282)
Kind of experiment: BSK_MyoF_CollagenIV: BioMAP Diversity Plus: MyoF Assay for Collagen IV Biomarker Activity (AID 2284247). Conditions: primary human lung fibroblasts. An outline of the steps: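 Human lung fibroblast system, 24 h chemical exposure. Endpoint: Collagen IV by ELISA, upward fit vs DMSO.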

Read-out in experiment [5]: Monokine induced gamma interferon (MIG), CXCL9 (gene 4283)
Kind of experiment: BSK_KF3CT_MIG: BioMAP Diversity Plus: KF3CT Assay for Monokine induced gamma interferon (MIG) Biomarker Activity (AID 2284248). Conditions: primary human keratinocytes with fibroblasts. An outline of the steps:
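Human keratinocyte–foreskin fibroblast co-culture; MIG measured by ELISA 24 h after chemical dosing, fitted upward versus DMSO. Cytotoxicity was assessed in parallel cultures by SRB total-protein staining read at 560 nm.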

Read-out in experiment [6]: Vascular cell adhesion molecule 1 (VCAM1), VCAM1 (gene 7412)
Kind of experiment: BSK_BF4T_VCAM1: BioMAP Diversity Plus: BF4T Assay for Vascular cell adhesion molecule 1 (VCAM1) Biomarker Activity (AID 2284249). Conditions: primary human bronchial epithelial cells with fibroblasts. In outline:
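Cell-surface VCAM-1 quantified by ELISA after 24 h chemical exposure of human bronchial epithelial/dermal fibroblast co-cultures, with SRB staining in parallel wells for cytotoxicity; DMSO baseline, positive-direction fitting.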

Read-out in experiment [7]: Interferon-inducible T-cell alpha chemoattractant (ITAC), CXCL11 (gene 6373)
Kind of experiment: BSK_hDFCGF_ITAC: BioMAP Diversity Plus: hDFCGF Assay for Interferon-inducible T-cell alpha chemoattractant (ITAC) Biomarker Activity (AID 2284251). Conditions: primary human foreskin fibroblasts. In outline: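 I-TAC levels were read by ELISA on human dermal foreskin fibroblast primary cultures 24 h after dosing, analysed against DMSO in the positive direction. Cytotoxicity was assessed alongside by sulforhodamine B total-protein staining.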

Read-out in experiment [8]: Plasminogen activator inhibitor-1 (PAI1), SERPINE1 (gene 5054)
Kind of experiment: BSK_KF3CT_PAI1: BioMAP Diversity Plus: KF3CT Assay for Plasminogen activator inhibitor-1 (PAI1) Biomarker Activity (AID 2284252). Conditions: primary human keratinocytes with fibroblasts. An outline of the steps:
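Cells (human keratinocytes co-cultured with foreskin fibroblasts) are exposed to test chemical for 24 h. PAI-1 is then measured by ELISA and analysed for signal gain against DMSO.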

Read-out in experiment [9]: Interleukin-8 (IL8), CXCL8 (gene 3576)
Kind of experiment: BSK_KF3CT_IL8: BioMAP Diversity Plus: KF3CT Assay for Interleukin-8 (IL8) Biomarker Activity (AID 2284254). Conditions: primary human keratinocytes with fibroblasts. An outline of the steps:
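Human keratinocyte/foreskin fibroblast co-culture dosed 24 h; IL-8 measured by ELISA relative to DMSO. Parallel cultures stained with SRB for total protein to flag cytotoxicity.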

Read-out in experiment [10]: Plasminogen activator inhibitor-1 (PAI1), SERPINE1 (gene 5054)
Kind of experiment: BSK_MyoF_PAI1: BioMAP Diversity Plus: MyoF Assay for Plasminogen activator inhibitor-1 (PAI1) Biomarker Activity (AID 2284256).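 Note: PAI-1 read 24 h after compound addition.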 Conditions: primary human lung fibroblasts. In outline:
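Primary human lung fibroblasts treated with chemical for 24 h; PAI-1 levels quantified by ELISA relative to DMSO. Cytotoxicity was assessed in parallel cultures by SRB total-protein staining (0.1% SRB after 10% TCA fixation, 560 nm).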

Read-out in experiment [11]: CD69, CD69 (gene 969)
Kind of experiment: BSK_IMphg_CD69: BioMAP Diversity Plus: IMphg Assay for CD69 Biomarker Activity (AID 2284257). Conditions: primary human endothelial cells with macrophages. An outline of the steps: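 Readout is ELISA for CD69 in primary human venular endothelial cell/macrophage co-culture, taken at 24 h post-dosing. SRB staining of parallel cultures gauged overt cytotoxicity; signal increase versus DMSO defined activity.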

Read-out in experiment [12]: Eotaxin 3, CCL26 (gene 10344)
Kind of experiment: BSK_BF4T_Eotaxin3: BioMAP Diversity Plus: BF4T Assay for Eotaxin 3 Biomarker Activity (AID 2284258). Conditions: primary human bronchial epithelial cells with fibroblasts. In outline:
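ELISA measurement of Eotaxin-3 after 24 h chemical exposure in a bronchial epithelial/dermal fibroblast co-culture, with DMSO as baseline. Parallel SRB staining (0.1% SRB after 10% TCA fixation, 560 nm) flagged overt cytotoxicity.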

Read-out in experiment [13]: Monocyte Chemoattractant Protein-1 (MCP1), CCL2 (gene 6347)
Kind of experiment: BSK_BF4T_MCP1: BioMAP Diversity Plus: BF4T Assay for Monocyte Chemoattractant Protein-1 (MCP1) Biomarker Activity (AID 2284259). Conditions: primary human bronchial epithelial cells with fibroblasts. In outline:
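MCP-1 ELISA readout taken 24 h after dosing in the BF4T system (bronchial epithelial cells plus dermal fibroblasts). Parallel SRB total-protein staining flagged cytotoxicity; DMSO served as baseline, positive fitting direction.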

Read-out in experiment [14]: Intercellular Adhesion Molecule 1 (ICAM1), ICAM1 (gene 3383)
Kind of experiment: BSK_BF4T_ICAM1: BioMAP Diversity Plus: BF4T Assay for Intercellular Adhesion Molecule 1 (ICAM1) Biomarker Activity (AID 2284260). Conditions: primary human bronchial epithelial cells with fibroblasts. An outline of the steps: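 ICAM-1 levels measured by ELISA after 24 h chemical treatment of bronchial epithelial cell/dermal fibroblast co-cultures, read against DMSO baseline. Overt cytotoxicity checked in parallel cultures by sulforhodamine B staining.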

Read-out in experiment [15]: Interleukin-8 (IL8), CXCL8 (gene 3576)
Kind of experiment: BSK_MyoF_IL8: BioMAP Diversity Plus: MyoF Assay for Interleukin-8 (IL8) Biomarker Activity (AID 2284261). Conditions: primary human lung fibroblasts. In outline: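 Human lung fibroblast (MyoF system) cultures dosed for 24 h, then IL-8 measured by ELISA. Response taken relative to DMSO; parallel SRB total-protein staining for cytotoxicity.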

Read-out in experiment [16]: CD90, THY1 (gene 7070)
Kind of experiment: BSK_BF4T_CD90: BioMAP Diversity Plus: BF4T Assay for CD90 Biomarker Activity (AID 2284262). Conditions: primary human bronchial epithelial cells with fibroblasts. An outline of the steps: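 CD90 levels by ELISA after 24 h treatment of human bronchial epithelial cell/dermal fibroblast cultures, analysed versus DMSO. Overt cytotoxicity checked in parallel cultures by sulforhodamine B staining.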

Read-out in experiment [17]: Macrophage Inflammatory Protein-1 Alpha (MIP1a), CCL3 (gene 6348)
Kind of experiment: BSK_IMphg_MIP1a: BioMAP Diversity Plus: IMphg Assay for Macrophage Inflammatory Protein-1 Alpha (MIP1a) Biomarker Activity (AID 2284255). Conditions: primary human endothelial cells with macrophages. In outline:
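MIP-1a protein levels were quantified by ELISA after 24 h treatment of human endothelial cell–macrophage co-cultures, compared with DMSO. Parallel cultures were fixed with TCA and stained with 0.1% SRB to gauge overt cytotoxicity.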

As to `NCC(F)(F)C(F)(F)C(F)(F)C(F)(F)C(F)(F)C(F)(F)F`, the outcome in experiment [1], in experiment [2], in experiment [3], in experiment [4], in [5] and in experiment [6] was inactive. The result in experiment [7], in experiment [8], in experiment [9], in experiment [10], in experiment [11] and in experiment [12] was inactive. In addition, the outcome in experiment [13], in [14], in experiment [15] and in experiment [16] was inactive.
Consider `CCN=C1C=CC(=C(c2ccc(N(CC)CC)cc2)c2ccc(N(CC)CC)cc2)c2ccccc21`, for which the AC50 is 2.63 µM (active) and 2.31 µM (active) in experiment [5]; 704 nM (active) and 1.12 µM (active) in [7]; 1.64 µM (active) and 1.56 µM (active) in experiment [8]; 2.34 µM (active) in experiment [9]. In experiment [9], the result was inactive.
As to `OCC(O)CC(F)(F)C(F)(F)C(F)(F)C(F)(F)F` (stereo unspecified), the result in [1], in [2], in [3], in [4], in [5] and in experiment [6] was inactive. Besides, the result in [7], in [8], in experiment [9], in experiment [10], in [11] and in [12] was inactive. Moreover, the result in experiment [13], in experiment [14], in experiment [15] and in [16] was inactive. Besides, the half-maximal activity concentration (AC50) in experiment [13] is 0.263 µM (active).
As for `CC1=CC2C3C=CC(C3)C2C1C` (stereo unspecified), the result in experiment [1], in experiment [2], in experiment [3], in experiment [4], in [10] and in [15] was inactive.
For `NC(=O)C(F)(F)C(F)(F)C(F)(F)F`, the result in [1], in experiment [2], in experiment [3], in [4], in [5] and in [6] was inactive. Also, the result in experiment [7], in experiment [8], in experiment [9], in experiment [17], in [10] and in [11] was inactive. Also, the result in experiment [12], in [13], in experiment [14], in experiment [15] and in [16] was inactive.
Take `FC(F)(F)C(F)(F)C(F)(F)CC1CO1` (stereo unspecified): the result in experiment [1], in experiment [2], in experiment [3], in experiment [4], in [5] and in experiment [6] was inactive. The result in [7], in experiment [8], in experiment [9], in experiment [10], in experiment [11] and in experiment [12] was inactive. The result in experiment [13], in experiment [14], in experiment [15] and in experiment [16] was inactive. Further, the AC50 in experiment [7] is 5.97 µM (active).
On to `O=C(Cl)C(F)(F)C(F)(F)C(F)(F)C(F)(F)C(F)(F)C(F)(F)C(F)(F)F`, for which the outcome in experiment [1], in [2], in experiment [3], in experiment [4], in experiment [5] and in experiment [6] was inactive. Besides, the outcome in experiment [7], in experiment [8], in experiment [9], in [10], in experiment [11] and in experiment [12] was inactive. The result in experiment [13], in [14], in experiment [15] and in experiment [16] was inactive.
Turning to `NS(=O)(=O)C(F)(F)C(F)(F)C(F)(F)C(F)(F)C(F)(F)C(F)(F)F`, the result in experiment [1], in [2], in experiment [3], in experiment [5], in experiment [8] and in experiment [9] was inactive. Also, the result in experiment [10], in [12], in experiment [13], in experiment [14], in [15] and in experiment [16] was inactive. Also, the AC50 in experiment [4] was 25.5 µM (active) and 20.4 µM (active); in experiment [6], 19.8 µM (active) and 21.1 µM (active); in experiment [7], 43.1 µM (active) and 39.1 µM (active); in experiment [11], 21.7 µM (active) and 30 µM (active); in experiment [13], 7.99 µM (active).
